# Among all 320,000 compounds or so, about 2,100 (0.66%) were called active. About 53% were inconclusive and are not listed. The call rests on the fitted dose curve; in most records, active means well fitted inhibition curve with a large enough effect in the signal ratio, with a control signal flat (not every such curve was filed as active); inconclusive means small, poorly fitted or top-dose-only effect, or effect the other way, or a change in a side signal; inactive means flat fitted curve, though single readings scatter; the % refers to the signal ratio. The sample as a whole holds a higher share of actives than the screen did.
# Assay: qHTS Assay for Lipid Storage Modulators in Drosophila S3 Cells;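 on cell number change: cells counted by Cell Tracker Red CMTPX staining in the red channel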
# Details: BODIPY lipid droplet fluorescence, 18-24 h, cells fed with added oleic acid; cell number change: measured here: cell count max response; series mostly up to 46.1 µM
# Procedure, shortened: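 Laser-scanning cytometry quantifies lipid droplet accumulation (500–530 nm total intensity; droplet/cell object ratio) in oleic acid-fed (400 uM added) Drosophila S3 cells treated with a concentration series. 20 uM Triacsin C defined 100% inhibition.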
# Potency means the concentration at half of the fitted maximal effect.
SMILES,Potency,cell number change
Cc1cccc(NC(=O)NCC(c2ccc(F)cc2)N2CCN(C)CC2)c1 (stereo unspecified),inactive,–
CCOc1cc(C(=O)N2CCC(CC3CC(c4cccc(Br)c4)=NO3)(C(=O)NCC3CCCCC3)CC2)cc(OCC)c1OCC (stereo unspecified),2.06 µM (active),23.9%
CCCc1c(O)nc(SCC(=O)O)[nH]c1=O,inactive,-0.742%
CCOc1ccc(/C=N/n2nnnc2N)cc1O,inactive,23.4%
O=C(CCCC(=O)c1ccccc1)NCCc1ccccc1F,inactive,22%
CC(C)c1c(C(=O)N/N=C/c2cccnc2)nnn1-c1nonc1N,inactive,-22.2%
COc1cc(/C=C(\C#N)C(=O)NCc2cccs2)ccc1O,inactive,-0.911%
COc1ccc(CCNC(=O)c2ccco2)cc1OC,inactive,10.7%
O=c1cc(CN2CCOCC2)c2cc(Cl)c(O)cc2o1,inactive,-11.3%
CCCN(CCC)CCCNC(=O)c1cn(CC)c2ccc(S(=O)(=O)N3CCOCC3)cc2c1=O,inactive,5.34%
CC(=O)Nc1ccc(S(=O)(=O)NCCC(=O)OCc2nc(N)nc(Nc3ccccc3C)n2)cc1,inactive,3.4%
Cn1c(SCc2ccccc2Cl)nc2c1c(=O)[nH]c(=O)n2C,inactive,3.04%
O=C(O)CCCC(=O)Nc1nc(-c2ccc(F)cc2)cs1,inactive,–
COc1ccc(NC(=O)COC(=O)[C@@H]2CCCN2C(=O)c2cccs2)cc1,29.1 µM (active),7.9%
CCOc1ccc(S(=O)(=O)N2CCC(C(=O)N3CCN(c4ccccc4)CC3)CC2)cc1,inactive,-5.41%
Cc1cc(F)ccc1S(=O)(=O)N1CCCOC1CNC(=O)C(=O)NC1CCCC1 (stereo unspecified),inactive,13.2%
CCCNC(=O)Cn1cnc2sc(C(=O)N3CCCC(C(=O)OCC)C3)c(C)c2c1=O (stereo unspecified),inactive,-16.1%
Cc1c(C(=O)N2CCN(S(=O)(=O)c3cc(F)ccc3F)CC2)oc2ccccc12,inactive,-12.2%
CSc1ccc(S(=O)(=O)NC2CCCCC2)cc1,23.1 µM (active),26.8%
CC(=O)N1N=C(c2ccc(Cl)cc2)CC1c1ccco1 (stereo unspecified),inactive,10.2%
COC(=O)CSc1nc(N2CCOCC2)c2c(c1C#N)CC(C)(C)N(C)C2,inactive,15.3%
CCOC(=O)C(N)CSC1CC(=O)N(c2ccc(OCC)cc2)C1=O (stereo unspecified),inactive,8.77%
CC(=O)Nc1sc(C)c(C)c1CN1CCN(S(=O)(=O)c2ccccc2)CC1,inactive,–
CCC(C)n1[nH]c(=O)cc1N (stereo unspecified),inactive,5.9%
CCOC(=O)C(NC(=O)c1ccc(F)cc1)(Nc1sc2c(c1C(N)=O)CCC2)C(F)(F)F (stereo unspecified),inactive,-0.472%
CC(CC(=O)O)CC1=NS(=O)(=O)c2ccccc2N1 (stereo unspecified),13 µM (active),-6.45%
CC(=O)Nc1ccc(S(=O)(=O)Nc2nccc(C3Cc4ccccc4C(=O)O3)n2)cc1 (stereo unspecified),14.6 µM (active),-1.08%
